Screening results (PubChem BioAssay)
Rows were chosen to be rich in hits. Some 4.1% of all compounds tested hit in one or more screens of this group.
ssDAF-12 act: activates DAF-12 receptor from parasite S. stercoralis; HEK293 ssDAF-12/GRIP1 lit1-tk-luc reporter, luminescence; % of 3 µM dafachronic acid response; activation, % at 6.8 µM; 370,000 tested, 1% active;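 active = activation above the mean over all tested compounds plus 3 SD, cut at about 0.9% in these data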;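 note: 0% = DMSO-only wells and 100% = 3 µM delta7-dafachronic acid wells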
DAX1 inh-1: DAX1 (NR0B1) inhibition, primary screen. 370,000 tested, 1.1% active. AID 652010. HEK293T StAR-luciferase reporter, SF-1/DAX-1 repression relief. inhibition, % at 6.8 µM;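 active = inhibition above the mean over all tested compounds plus 3 SD, cut at about 3.6% in these data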;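 note: 0% = DAX-1 cells with DMSO and 100% = cells lacking DAX-1 with DMSO; higher inhibition means more luminescence from relief of DAX-1 repression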
DAX1 inh-2: inhibitors of human orphan nuclear receptor DAX1 (NR0B1); P51843; 340,000 tested, 0.99% active; inhibition, % at 6.75 µM; HEK293 Gal4-DAX1 luciferase reporter, luminescence;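 active = inhibition above the mean over all tested compounds plus 3 SD, cut at about 4.2% in these data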;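 note: 0% = DAX1-transfected cells with DMSO and 100% = empty-vector control cells with DMSO; inhibition shows as a rise in luminescence from relieved DAX1 repression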
Target sequence (P51843 207-470 limits assumed): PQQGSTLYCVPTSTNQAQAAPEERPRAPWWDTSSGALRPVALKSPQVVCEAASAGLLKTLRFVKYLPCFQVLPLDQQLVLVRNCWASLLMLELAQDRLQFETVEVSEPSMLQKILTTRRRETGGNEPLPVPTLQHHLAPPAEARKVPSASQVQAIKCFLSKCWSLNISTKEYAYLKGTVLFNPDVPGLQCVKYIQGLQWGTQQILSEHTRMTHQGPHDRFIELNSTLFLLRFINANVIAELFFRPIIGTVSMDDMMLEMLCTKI
hcDAF-12 act: activates DAF-12 receptor from parasite H. contortus; HEK293 hcDAF-12 lit1-tk-luc reporter, luminescence; 0% DMSO, 100% Δ7-dafachronic acid; activation, % at 6.8 µM; 370,000 tested, 1.4% active; AID 652067;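 active = activation above the mean of all tested compounds plus 3 SD, cut at about 5.5% in these data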;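 note: 100% = response to 3 µM Δ7-dafachronic acid high control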
hgDAF12 agonist: agonists of H. glycines DAF-12 nuclear receptor | AID 687014 | activation, % at 6.8 µM | 370,000 tested, 1.8% active | HEK293 GAL4-hgDAF12 UAS-luciferase reporter, agonist luminescence; normalized to butyrate control;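 active = activation above a cutoff set at the mean of all screened compounds plus 3 SD, cut at about 10% in these data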;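 note: 0% = DMSO wells and 100% = sodium butyrate wells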
The depositor's hits bear a star; x = not tested or not shown.

SMILES	ssDAF-12 act	DAX1 inh-1	DAX1 inh-2	hcDAF-12 act	hgDAF12 agonist
CCCCCC(=O)N1C[C@@H](O)[C@H](n2cc(C3CC3)nn2)C[C@@H]1c1ccc(Cl)cc1	-1	0	4.6*	0	-1
C=CCN1C(=O)[C@@H](CC(=O)N2CCCCC2)[C@]2(C(=O)OCC)CCCCC/C=C/12	-1	0	x	-1	1
COc1ccccc1NC(=O)C(=O)N/N=C/c1cccs1	-1	1	1	6.2*	8
COCCN1CCN(C(=O)c2cc(COc3ccc(Cl)cc3OC)on2)CC1	0	4.3*	1	4	6
O=C(CCc1ccccc1)N[C@H]1[C@H](OCc2ccccc2)CCC[C@@]12C(=O)N(Cc1ccccc1)c1ccc(-c3ccsc3)cc12	-2	-1	x	-2	4
COc1ccc(NC(=O)NCCC2=CCCCC2)cc1	-1	2	1	2	12*
Cc1ccc(NC(=O)O/N=C/c2ccc(F)cc2)cc1	-1	1	-1	2	4
COc1ccc2nc(-c3ccccc3)[nH]c2c1	0	4	1	5	13*
Cc1ccccc1C1CC(c2ccccc2OC(F)F)Nc2ncnn21 (stereo unspecified)	-1	0	-1	1	-1
O=C(/C=C/c1cccc([N+](=O)[O-])c1)Nc1ccccn1	-2	1	2	2	0
COc1ccc(C(=O)COC(=O)Cc2c[nH]c3ccccc23)c(OC)c1	-1	-2	-1	-2	0
Cc1cc(NC(=O)C(C)C)ncc1NC(=O)c1ccco1	-1	0	5.9*	0	1
CCOC(=O)C1=C[C@@H](c2ccccc2)N(S(=O)(=O)c2ccc(C)cc2)[C@H]1c1cccc(Cl)c1	-1	-1	x	-1	0
CCCCCNC(=O)C(C1CC1)n1c(=O)c(-c2cc3ccccc3[nH]2)nc2ccccc21 (stereo unspecified)	0	0	x	2	3
COC(=O)C(C)Nc1cccc(Br)c1 (stereo unspecified)	-2	0	0	0	-1
CC1CCCCC1NC(=O)c1cc2ccccc2o1 (stereo unspecified)	-1	0	0	2	11*
O=C(O)CSc1nnc(-c2ccc3c(c2)OCO3)o1	0	0	0	1	3
COc1ccc(-c2noc(-c3cccc(Cl)c3)n2)cc1OC	-2	0	0	-2	3
Cc1c(C(=O)Nc2nnc(C3CC3)s2)oc2ccccc12	1	2	1	6.4*	11*
CC1(C)CC2(CC(C)(C)N1)OC(=O)N1CCc3ccccc3C12C (stereo unspecified)	0	-1	4.2*	1	2
CS(=O)(=O)OC12CCCN(C1)/C(=C/c1ccc(Cl)cc1)C2 (stereo unspecified)	-1	0	x	1	2
CCn1c2ccccc2c2cc(NC(=O)COC(=O)c3cc(F)cc(F)c3)ccc21	-1	1	x	-2	1
COC(=O)C1=C(NC(=O)c2ccc(C)c(C)c2)CCS1	0	0	0	6.1*	4
CN1c2ccc(C#CC3CC3)cc2[C@@H]2[C@@H](CCN2C(=O)C2CCOCC2)[C@H]1CO	-2	0	x	-3	1
Cc1ccc(N(C)c2nc(N)nc(N)c2N=O)cc1	0	0	x	0	1
SMILES	ssDAF-12 act	DAX1 inh-1	DAX1 inh-2	hcDAF-12 act	hgDAF12 agonist
CN(C(=O)[C@@H](C1CC1)[C@@H](O)c1ccc(Cl)cc1)c1ccccc1	-1	0	x	-2	1
Cc1ccc(CNC(=O)c2ccc[nH]2)cc1	-1	1	5.6*	-2	2
Cc1ccc(/C=C/C(=O)Nc2cccnc2)o1	1.0*	0	1	1	1
COCC1CN(CCc2ccc(F)cc2)S(=O)(=O)c2c(OCCN3C(=O)[C@@H]4[C@H](C3=O)[C@@H]3C=C[C@H]4C3)cccc2O1 (stereo partly specified)	-2	-4	x	-1	-5
Cc1ccc(OCC(=O)Nc2ccc(F)cc2)c([N+](=O)[O-])n1	0	3	7.0*	5	10
COc1ccc(C2OC(=O)C(C)(C)C(=O)C2(C)C)cc1OC (stereo unspecified)	-1	0	1	-1	-1
O=C(NC1CCCCN(Cc2ccc(Cl)cc2)C1=O)c1cccc([N+](=O)[O-])c1 (stereo unspecified)	-1	-1	x	-2	0
Cc1cc(C)cc(C(=O)OCCN(C)C2CN(Cc3cn(Cc4ccc([N+](=O)[O-])cc4)nn3)S(=O)(=O)C2)c1 (stereo unspecified)	-1	-2	x	-2	1
CCCCCn1cnc2sc(CC)cc2c1=O	-1	3	0	1	12*
COc1cc(Cl)ccc1OCc1cc(C(=O)N(C)C2CCOC2)no1 (stereo unspecified)	-1	1	1	3	6
CCOC(=O)C1CCCCN1C(=O)[C@@H]1CC=C[C@@H]2CCN(c3ccccc3)C(=O)[C@@H]21 (stereo partly specified)	-2	x	x	0	1
CCOC(=O)c1c(NC(=O)CSc2nc3cc(Cl)ccc3s2)sc(C(C)=O)c1C	-1	0	x	5.8*	1
CCOc1cc(NC(=S)NCCOC)c(OCC)cc1NC(=O)c1cccs1	-1	0	x	-2	-3
O=C1CCNc2c(Cl)cccc21	0	0	0	2	1
Oc1ccc(N=Nc2ccccc2)o1	4.4*	0	-2	0	0
CCOC(=O)c1c(C)c(C(=O)Nc2ccc3c(c2)OCO3)c(C)n1C	-1	0	0	0	3
Fc1cccc2sc(Nc3nnc(-c4ccco4)o3)nc12	0	2	0	4	13*
O=C1c2ccccc2C(=O)C1c1ccncc1	0	4.0*	0	5.6*	8
C/C(=N\NC(=O)c1ccccc1O)c1ccc(Br)s1	-1	1	0	-1	11*
O=C(Cc1c[nH]c2ccccc12)OCC(=O)c1ccccc1	1.2*	0	1	3	3
O=C1CN(c2ccc(F)cc2)C(=S)N1c1ccccc1	0	0	-1	2	5
C=CCc1ccc(OCc2ccc(C(=O)O)o2)c(OC)c1	0	2	-1	6.0*	10
CCOC(=O)c1cccc(NC(=O)c2ccccc2C)c1	-2	0	-1	1	11*
COc1ccc(S(=O)(=O)N2CCN(C(=O)CSc3nc4ccccc4nc3N3CCCCC3)CC2)cc1	-1	-1	x	3	0
N#Cc1ccccc1OCC(=O)Nc1ccc2c(c1)OCCO2	0	4.1*	1	6.5*	12*
COC(=O)c1cccc(OCC(C)CN2CCC(C(O)(c3ccccc3)c3ccccc3)CC2)c1 (stereo unspecified)	-1	-1	x	2	-3
Cc1cc(F)ccc1C(O)c1ncc(-c2ccccc2C(F)(F)F)[nH]1 (stereo unspecified)	-1	-1	x	-1	-2
O=C(Nc1ccc(CN2CCOCC2)cc1)c1ccco1	0	2	2	5.6*	7
COc1ccc(/C=N/NC(=O)c2ccccc2OC)cc1COc1ccccc1[N+](=O)[O-]	1.4*	-1	2	1	0
O=C(Nc1nc(-c2cccs2)cs1)c1ccc(Cl)cc1	-1	-1	-1	-1	1
